This passage reports growth inhibition, inhibition and outcome results from PubChem BioAssay.

Experiment [1] can be described thus: antimalarial activity against Dd2 strain (AID 2302;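 active means growth inhibition above 50% at the single 2 µM test dose, taken to imply half-maximal potency below 2 µM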;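 further: 0% = DMSO untreated growth and 100% = chloroquine plus artemisinin killed control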). The following applies: P. falciparum Dd2 in RBCs, LDH growth readout, 72 h; at 2 µM; stronger effect = higher value.
Experiment [2] in a line: HepG2 cytotoxicity, primary screen, cytotoxicity control for P. falciparum antimalarial project, cell-based, ATP luminescence (AID 2303;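 active means inhibition above 50%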;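 further: 0% = DMSO wells and 100% = digitonin-killed cells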). To be noted: HepG2 viability, 24-48 h, at 10 µM, stronger effect = higher value.
Experiment [3] concerns the target L-lactate dehydrogenase (Plasmodium falciparum (isolate CDC / Honduras)) (UniProt Q27743). In words: PfLDH activity inhibition – cell lysate, 3D7 strain, counter-screen for P. falciparum growth inhibition project (AID 2304).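 Further: 0% = vehicle and 100% = reference inhibitor.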 The following applies: P. falciparum 3D7 crude extract, LDH APAD/NBT absorbance; at 2 µM; stronger effect = higher value.
Experiment [4] is described as follows: inhibition of 3D7 malaria parasite growth – strain 3D7 (AID 2306).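 Further: 0% = DMSO wells and 100% = chloroquine plus artemisinin control wells.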 The following applies: P. falciparum 3D7 erythrocytic growth, LDH absorbance, 72 h; at 2 µM; stronger effect = higher value.
The target in experiment [5] is Calcium-dependent protein kinase 1 (Plasmodium falciparum (isolate 3D7)) (UniProt P62344). In words: PfCDPK1 kinase inhibitors, biochemical, TCAMS library (AID 1159585; cut-off not given, nearly all actives have IC50 up to about 0.98 µM;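 further: inhibitors leave more ATP so luminescence rises with inhibition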). To be noted: recombinant PfCDPK1, Kinase-Glo ATP depletion luminescence. A general note: In Kinase-Glo more light means more ATP remaining.
Experiment [6] addresses Plasmodium falciparum protein kinase 6 (PK6, PF3D7_1337100) (UniProt Q8IDW1). Briefly: PfPK6 kinase inhibitors, biochemical, TCAMS library (AID 1159586). To be noted: recombinant PfPK6, Kinase-Glo ATP depletion luminescence.
Experiment [7] addresses Protein kinase 7 (PK7), Plasmodium falciparum 3D7 (PF3D7_0213400) (UniProt Q7YTF7). In words: inhibition of Plasmodium PK7 catalytic activity – biochemical, TCAMS antimalarial set, Kinase-Glo luminescence (AID 1159587). To be noted: recombinant PfPK7, Kinase-Glo ATP depletion luminescence.
Experiment [8] has as its target Calcium-dependent protein kinase 4 (Plasmodium falciparum (isolate 3D7)) (UniProt Q8IBS5). In words: PfCDPK4 kinase inhibitors, biochemical, TCAMS library (AID 1159588; cut-off not given, nearly all actives have IC50 up to about 0.91 µM). The following applies: recombinant PfCDPK4, Kinase-Glo ATP depletion luminescence.

Values without a mark were called inactive. For some of these results: Measured potencies and affinities stand elsewhere. The source made the active and inactive calls. Unless noted, how the calls were made is not given here.

L-lactate dehydrogenase (Plasmodium falciparum (isolate CDC / Honduras)), sequence (Q27743 whole entry, looked up): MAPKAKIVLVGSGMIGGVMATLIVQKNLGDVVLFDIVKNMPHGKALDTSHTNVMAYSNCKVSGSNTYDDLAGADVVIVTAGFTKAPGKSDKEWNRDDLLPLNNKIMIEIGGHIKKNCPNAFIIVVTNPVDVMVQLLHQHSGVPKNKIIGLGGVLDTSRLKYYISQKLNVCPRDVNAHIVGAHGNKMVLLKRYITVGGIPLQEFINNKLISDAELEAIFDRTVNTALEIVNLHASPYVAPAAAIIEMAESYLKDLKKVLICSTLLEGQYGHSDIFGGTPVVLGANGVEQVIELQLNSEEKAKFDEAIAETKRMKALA
Plasmodium falciparum protein kinase 6 (PK6, PF3D7_1337100), sequence (Q8IDW1 1-305): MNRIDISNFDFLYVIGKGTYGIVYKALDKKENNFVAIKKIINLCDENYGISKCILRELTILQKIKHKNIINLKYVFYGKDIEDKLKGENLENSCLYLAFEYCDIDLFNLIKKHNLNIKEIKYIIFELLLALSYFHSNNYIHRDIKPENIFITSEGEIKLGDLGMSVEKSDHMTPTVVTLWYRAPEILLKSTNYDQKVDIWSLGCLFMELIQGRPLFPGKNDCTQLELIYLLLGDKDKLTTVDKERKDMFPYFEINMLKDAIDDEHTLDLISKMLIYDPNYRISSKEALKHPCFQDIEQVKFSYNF
Calcium-dependent protein kinase 1 (Plasmodium falciparum (isolate 3D7)), sequence (P62344 whole entry, looked up): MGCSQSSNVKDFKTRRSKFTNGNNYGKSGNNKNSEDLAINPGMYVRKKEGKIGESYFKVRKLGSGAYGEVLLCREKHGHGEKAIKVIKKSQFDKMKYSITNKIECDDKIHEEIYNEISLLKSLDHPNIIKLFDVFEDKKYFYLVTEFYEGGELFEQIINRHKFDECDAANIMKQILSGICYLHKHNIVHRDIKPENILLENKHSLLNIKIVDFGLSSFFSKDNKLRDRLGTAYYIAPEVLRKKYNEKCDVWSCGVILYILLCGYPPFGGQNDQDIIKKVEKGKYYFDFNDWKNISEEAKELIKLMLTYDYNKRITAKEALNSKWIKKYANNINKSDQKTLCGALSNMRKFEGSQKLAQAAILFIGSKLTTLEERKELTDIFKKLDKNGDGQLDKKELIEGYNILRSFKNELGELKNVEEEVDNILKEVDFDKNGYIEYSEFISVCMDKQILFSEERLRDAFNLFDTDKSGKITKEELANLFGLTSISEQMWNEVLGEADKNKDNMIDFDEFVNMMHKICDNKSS
Protein kinase 7 (PK7), Plasmodium falciparum 3D7 (PF3D7_0213400), sequence (Q7YTF7 1-343): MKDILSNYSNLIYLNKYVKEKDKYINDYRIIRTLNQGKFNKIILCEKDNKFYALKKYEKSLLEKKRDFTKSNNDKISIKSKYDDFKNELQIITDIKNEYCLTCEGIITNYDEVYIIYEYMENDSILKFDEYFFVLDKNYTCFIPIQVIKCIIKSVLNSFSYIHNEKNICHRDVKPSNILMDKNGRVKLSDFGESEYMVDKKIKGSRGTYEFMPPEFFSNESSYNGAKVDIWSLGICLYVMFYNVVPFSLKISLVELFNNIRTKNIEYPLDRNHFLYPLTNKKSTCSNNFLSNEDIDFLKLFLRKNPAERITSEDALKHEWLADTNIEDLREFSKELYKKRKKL
Calcium-dependent protein kinase 4 (Plasmodium falciparum (isolate 3D7)), sequence (Q8IBS5 whole entry, looked up): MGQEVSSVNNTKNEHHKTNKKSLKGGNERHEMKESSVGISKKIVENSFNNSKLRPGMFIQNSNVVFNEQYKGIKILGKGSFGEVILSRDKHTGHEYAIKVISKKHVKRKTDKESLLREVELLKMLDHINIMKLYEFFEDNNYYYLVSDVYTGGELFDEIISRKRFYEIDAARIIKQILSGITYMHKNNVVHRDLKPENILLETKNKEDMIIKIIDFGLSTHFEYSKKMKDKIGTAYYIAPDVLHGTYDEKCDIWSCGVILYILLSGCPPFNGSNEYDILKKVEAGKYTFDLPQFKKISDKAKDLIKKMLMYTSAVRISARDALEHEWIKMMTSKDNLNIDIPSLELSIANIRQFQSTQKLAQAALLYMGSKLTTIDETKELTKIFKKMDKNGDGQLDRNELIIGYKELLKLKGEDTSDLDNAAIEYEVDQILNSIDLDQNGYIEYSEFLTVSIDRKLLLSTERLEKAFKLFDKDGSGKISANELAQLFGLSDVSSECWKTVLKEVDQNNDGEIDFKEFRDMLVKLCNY

Take `CCc1ccccc1N1CCN(CCCC(=O)c2ccc(NC(=O)c3ccc(Cl)cc3)cc2)CC1`: the values for the growth inhibition in experiment [1] and in experiment [4] were 4% and 90% (active), respectively. The inhibition (in general, the relative decrease from the control value, in per cent) in experiment [2] is 17%; in experiment [3], 7%. Further, the result in experiment [5], in experiment [6], in experiment [7] and in experiment [8] was inactive.
Turning to `O=C(/C=C/c1ccc(Cl)c(Cl)c1)NCCCCCN1CCC(NC(=O)c2cc(Cl)ccc2F)CC1`, the values for the growth inhibition in experiment [1] and in experiment [4] were 32% and 92% (active), respectively. Further, the inhibition in experiment [2] was 48%; in experiment [3], 4%. For the same compound, the result in experiment [5], in experiment [6], in experiment [7] and in experiment [8] was inactive.
Consider `CC(C)n1ncc2c3c(N)nc(N)nc3ccc21`, for which the growth inhibition in experiment [1] is 6%; in experiment [4] it was 98% (active). Besides, the inhibition in experiment [2] was 64% (active); in experiment [3], -3%. The outcome in experiment [5], in experiment [6], in experiment [7] and in experiment [8] was inactive.
For the compound `CC(C)N1CCC(N(Cc2ccc(-c3ccc(Cl)cc3)cc2)C(=O)Cn2c(CCc3cccc(F)c3F)cc(=O)c3ccccc32)CC1`, the values for the growth inhibition in experiment [1] and in experiment [4] were 73% (active) and 96% (active), respectively. Besides, the inhibition was 62% (active) in experiment [2] and 4% in experiment [3]. The result in experiment [5], in experiment [6], in experiment [7] and in experiment [8] was inactive.
`Cc1cc(C2CCN(CCCCNC(=O)c3ccc(-c4ccc(C(F)(F)F)cc4)cc3)CC2)c(C)cc1OCCOC1CCCCO1` (stereo not given): the growth inhibition was 5% in experiment [1] and 95% (active) in experiment [4]. The values for the inhibition in experiment [2] and in experiment [3] were 30% and -7%, respectively. For the same compound, the result in experiment [5], in experiment [6], in experiment [7] and in experiment [8] was inactive.
As for `Cc1ccc2[nH]cc(/C=C/C(=O)NC3CCC(CCN4CCc5ccc(C#N)cc5CC4)CC3)c2c1` (stereo not given), the growth inhibition was 49% in experiment [1] and 93% (active) in experiment [4]. In addition, the results for the inhibition in experiment [2] and in experiment [3] were 11% and -4%, respectively. In addition, the result in experiment [5], in experiment [6], in experiment [7] and in experiment [8] was inactive.
For the compound `COc1ccc(-c2ccc(NC(=O)c3cccc(F)c3)cc2)cc1CNC(C)C`, the growth inhibition is 14% in experiment [1] and 97% (active) in experiment [4]. The values for the inhibition in experiment [2] and in experiment [3] were 17% and -2%, respectively. The result in experiment [5], in experiment [6], in experiment [7] and in experiment [8] was inactive.
Take `COc1cccc2c(NN=Cc3ccc(Cl)cc3)ccnc12`: the growth inhibition is 39% in experiment [1] and 99% (active) in experiment [4]. For the same compound, the inhibition in experiment [2] is 26%; in experiment [3] it was 5%. The outcome in experiment [5], in experiment [6], in experiment [7] and in experiment [8] was inactive.
Take `CC1(C)N=C(N)N=C(N)N1OCCc1ccc2ccccc2c1`: the growth inhibition in experiment [1] is 95% (active); in experiment [4], 96% (active). Also, the inhibition in experiment [2] was 65% (active); in experiment [3], 3%. In addition, the result in experiment [5], in experiment [6], in experiment [7] and in experiment [8] was inactive.
On to `CCNc1cc(C(=O)N[C@@H](Cc2ccccc2)[C@H](O)CNC(C)(C)CCCC(C)C)c(F)c(N2CCCS2(=O)=O)c1`, for which the figures for the growth inhibition in experiment [1] and in experiment [4] were 97% (active) and 98% (active), respectively. The inhibition in experiment [2] is -2%; in experiment [3], -4%. The outcome in experiment [5], in experiment [6], in experiment [7] and in experiment [8] was inactive.
As for `N#Cc1ccc2c(c1)CN(C1CCC(NC(=O)C3=Cc4cc(Cl)ccc4OC3)CC1)CCC2` (stereo not given), the results for the growth inhibition in experiment [1] and in experiment [4] were 8% and 93% (active), respectively. Further, the inhibition was -5% in experiment [2] and 2% in experiment [3]. For the same compound, the outcome in experiment [5], in experiment [6], in experiment [7] and in experiment [8] was inactive.
With `Fc1ccc2nc(-c3cccc(-c4cccc(CNCC5CCCO5)c4)c3)[nH]c2c1` (stereo not given), the growth inhibition in experiment [1] is 94% (active); in experiment [4], 99% (active). The inhibition in experiment [2] is 40%; in experiment [3], 3%. Besides, the outcome in experiment [5], in experiment [6], in experiment [7] and in experiment [8] was inactive.
Regarding `CN(C)S(=O)(=O)c1cc(-c2ccc3nccc(-c4cccc(S(N)(=O)=O)c4)c3c2)cnc1N`, the growth inhibition was 98% (active) in experiment [1] and 100% (active) in experiment [4]. Also, the inhibition in experiment [2] was 35%; in experiment [3], -2%. In addition, the outcome in experiment [5], in experiment [6], in experiment [7] and in experiment [8] was inactive.
On to `CN(C)CCn1cc(C(=O)c2cc(Cl)ccc2O)cc1-c1nc2ccccc2c(=O)[nH]1`, for which the values for the growth inhibition in experiment [1] and in experiment [4] were 87% (active) and 99% (active), respectively. For the same compound, the results for the inhibition in experiment [2] and in experiment [3] were 16% and -3%, respectively. In addition, the outcome in experiment [5], in experiment [6], in experiment [7] and in experiment [8] was inactive.
For `Cc1cccc2[nH]c(-c3cccc(-c4cccc(CNCCNC(=O)c5ccnn5C)c4)c3)nc12`, the values for the growth inhibition in experiment [1] and in experiment [4] were 71% (active) and 100% (active), respectively. The inhibition in experiment [2] is 26%; in experiment [3], -3%. Also, the result in experiment [5], in experiment [6], in experiment [7] and in experiment [8] was inactive.
In the case of `CCc1ccc(NC(=O)c2cccc(CN3CCCN(CC4CCCCC4)CC3)c2)cc1`, the growth inhibition in experiment [1] was 41%; in experiment [4] it was 85% (active). Further, the inhibition in experiment [2] was 62% (active); in experiment [3] it was 4%. Also, the result in experiment [5], in experiment [6], in experiment [7] and in experiment [8] was inactive.
For `COc1cccc(C(=O)N2CCN(Cc3cccc(NC(=O)c4cccs4)c3)CC2)c1`, the growth inhibition in experiment [1] and in experiment [4] was 95% (active) in each case. Also, the inhibition is 6% in experiment [2] and -2% in experiment [3]. Further, the result in experiment [5], in experiment [6], in experiment [7] and in experiment [8] was inactive.
Take `O=C(CCc1cnc[nH]1)Nc1cccc(-c2ccc(-c3nc4ccc(F)cc4[nH]3)s2)c1`: the growth inhibition in experiment [1] was 69% (active); in experiment [4], 101% (active). Further, the inhibition in experiment [2] is 17%; in experiment [3] it was -3%. Besides, the result in experiment [5], in experiment [6], in experiment [7] and in experiment [8] was inactive.
In the case of `Cc1ccc(NC(=O)c2cc([N+](=O)[O-])ccc2NCc2cccnc2)cc1Cl`, the results for the growth inhibition in experiment [1] and in experiment [4] were 58% (active) and 86% (active), respectively. Also, the inhibition is 9% in experiment [2] and -5% in experiment [3]. Moreover, the result in experiment [5], in experiment [6], in experiment [7] and in experiment [8] was inactive.
With `CCCc1cc(Cc2cnc(N)nc2N)cc(CCC)c1OCCCC(=O)OCC`, the results for the growth inhibition in experiment [1] and in experiment [4] were -5% and 94% (active), respectively. Moreover, the inhibition is -8% in experiment [2] and -2% in experiment [3]. Further, the result in experiment [5], in experiment [6], in experiment [7] and in experiment [8] was inactive.
